Our source for the outcome, Potency and Z-AUC values is PubChem BioAssay (NCATS).

Records with an inconclusive call do not appear. Calls of active or inactive are those of the source. Unless noted, calls come from the whole dose curve; as a rule, active = well fitted curve in the direction sought with a large enough effect; inconclusive = small, poorly fitted or top-dose-only effect, or another doubt; inactive = no such curve, though single readings can be large; an effect the other way counts as inactive or inconclusive.

Assay [1] in a line: HPAF-II 24hr Apoptosis Induction qHTS against the NCATS CANVASS Library (AID 1347356). Note: 0% is about no effect. A digest of the protocol:
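Luminescent caspase-3/7 signal (DEVD substrate, Caspase-Glo) served as read-out, taken 15 min after reagent addition to HPAF-II cells exposed 24 h to compounds.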
(In general: qHTS replaces the single test concentration by a dilution series.)

Assay [2] in a line: HEK293 18hr Apoptosis Induction qHTS against the NCATS CANVASS Library (AID 1347357). Note: 0% is about no effect. In a few lines: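 Caspase-3/7 luminescence (DEVD substrate, Caspase-Glo) after 18 h compound exposure of HEK293 cells, 500 cells/well; 11-point series; doxorubicin titration as control.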
Assay [3] can be described thus: HPAF-II 12hr Apoptosis Induction qHTS against the NCATS CANVASS Library (AID 1347358). Note: 0% is about no effect. A digest of the protocol: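 500 HPAF-II cells/well; cmpds 11-pt; 12 hr, 37 degrees C/5% CO2; Caspase-Glo 3/7 added, 15 min RT dark; luminescence read. Doxorubicin titration as control.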
A short description of assay [4]: HEK293 24hr Apoptosis Induction qHTS against the NCATS CANVASS Library (AID 1347359). Note: 0% is about no effect. In a few lines: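 Caspase-3/7 activation measured as luminescence from the DEVD-based Caspase-Glo reagent, 15 min at room temperature, following 24-hour compound treatment of HEK293 cells.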
Assay [5] is described as follows: HPAF-II 18hr Apoptosis Induction qHTS against the NCATS CANVASS Library (AID 1347360). Note: 0% is about no effect. In a few lines: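 Caspase-Glo 3/7 luminescence (DEVD substrate) after 15 min RT; HPAF-II, 500 cells/well, 18 h compound exposure at 37 degrees C, qHTS series; doxorubicin control 0.1nM - 4uM.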
Assay [6] in a line: HEK293 12hr Apoptosis Induction qHTS against the NCATS CANVASS Library (AID 1347361). Note: 0% is about no effect. In a few lines: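 500 HEK293 cells/well; cpds pin-transferred, 11-pt conc series; 12 h, 37 degrees C/5% CO2; Caspase-Glo 3/7 added, 15 min RT dark; luminescence.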
Assay [7] has as its target Luciferin 4-monooxygenase (Photinus pyralis) (UniProt P08659). Nature of the assay: Firefly luciferase counterscreen qHTS: Assay Interference Panel against the NCATS CANVASS Library (AID 1347363). Note: series mostly up to about 57 µM; 0% is about no effect. A digest of the protocol: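 Luminescence inhibition readout: compounds (11-point qHTS) sat 15 min at room temperature with substrate mix (0.013 mM luciferin and ATP), then firefly luciferase was added and signal read 5 min later.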
(In general: A counterscreen serves to expose hits that act by an unwanted route or on another target.)

Assay [8] is described as follows: qHTS for ATAD5 Agonist screened against the NCATS CANVASS Library (AID 1347367). Note: potency is the fitted concentration of half-maximal effect. In a few lines:
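Luminescence read-out: ATAD5-driven luciferase in stably transfected HEK 293T cells, which rises post-transcriptionally with DNA damage. Cells were exposed 16hr at 37C to test compound; a CellTiter-Fluor fluorescence read (1hr) measured viability first.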

The nature of assay [9]: J3T Cancer Cell Toxicity qHTS against the NCATS CANVASS Library (AID 1347371). Note: potency is the fitted concentration of half-maximal effect. In a few lines:
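Cells plated at 500 per well, compounds pin-transferred, plates incubated 72 hr at 37C, then CellTiterGlo added and luminescence read to measure ATP content.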

Assay [10] concerns the target Nuclear receptor subfamily 1 group I member 3 (Homo sapiens) (UniProt Q14994). Nature of the assay: qHTS for Constitutive Androstane Receptor (CAR) Agonist screened against the NCATS CANVASS Library (AID 1347373).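 Note: every well also contained 1.5 µM PK11195 alongside the test compound.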 Note: potency is the fitted concentration of half-maximal effect. In a few lines: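 HepG2-hCAR-CYP2B6 cells, 2500/well, attached 4hr; cpd + PK11195 1.5uM final; 24hr 37C 5% CO2. CellTiter-Fluor viability read, then ONE-Glo luminescence for CAR activation.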

The nature of assay [11]: qHTS for Hypoxia signaling pathway (HIF-1) agonists against the NCATS CANVASS Library (AID 1347375). Note: 0% is about no effect. In a few lines: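 ME-180 HRE-bla reporter cells; 2,000/well, 0.5% dialyzed FBS; cpd added after 5 h, 17 h 37C/5% CO2; CCF4-AM 2 h RT; FRET 460/530 nm; CellTiter-Glo viability same wells, 30 min.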
Assay [12] can be described thus: 10-beta competent E. coli microbial cell viability qHTS against the NCATS CANVASS Library (AID 1347376). Note: series mostly up to about 46 µM; 0% is about no effect. In a few lines: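 E. coli 10-beta, 0.2 OD; cpds 11-pt; o/n 37C, 5% CO2; BacTiter-Glo 20 min RT; luminescence (ATP) = viable cells. Daunomycin ctrl.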
Assay [13] can be described thus: Inflammasome Signaling qHTS Counterscreen: IL-1-beta AlphaLISA counterscreen against the NCATS CANVASS Library (AID 1347381).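 Note: cell-free check with purified IL-1β in medium and no THP-1 cells; series mostly up to about 57 µM; 0% is about no effect.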 A digest of the protocol:
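Cell-free interference check: compounds added to medium spiked with 4 pg purified IL-1β. Anti-IL-1β acceptor beads (6 ug/mL) with 0.6 nM biotinylated antibody added for 1 h at RT, then streptavidin donor beads (24 ug/mL) for 30 min in the dark. AlphaLISA read at 680/615 nm.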

Assay [14] in a line: Cytotoxicity qHTS for assessment of Hepg2 cells membrane integrity screened against the NCATS CANVASS Library (AID 1347387). In a few lines: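 qHTS, 11-pt conc. series, 0.59 nM - 46 uM final; HepG2 2000 cells/well, overnight attachment; 5 hr compound exposure 37C/5% CO2; CytoTox-ONE, 10 min RT; fluorescence ex560/em590 = LDH from damaged membranes.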
Assay [15] is described as follows: Redox Reaction Profiling qHTS: Assay Interference Panel against the NCATS CANVASS Library (AID 1347401).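 Note: 100% = activation by 2 µM chloranil control.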 In a few lines:
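Cell-free redox surrogate: 5 uM resazurin + 200 uM DTT, 50 mM HEPES pH 7.3/50 mM NaCl; cpds pinned, 11-pt qHTS; Ex525/Em598 read t0 and t=15 min, dark.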

A short description of assay [16]: qHTS drug screen for cell cycle checkpoint inhibitors in PARPi-resistant BRCA-mutant ovarian cancer cell lines. (AID 1963452; calls by dose curve; note: potency is the fitted concentration of half-maximal effect). To be noted: PEO1/OlaR viability, CellTiter-Glo luminescence, 96 h; for Z-AUC: stronger effect = lower value. A digest of the protocol:
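PEO1, PEO4 and PEO1/OlaR ovarian cancer cells, 600 per well, exposed 96 h at 37C to a dilution series. Viability read by CellTiter-Glo luminescence, normalized to DMSO and empty wells; activity summarized as Z-AUC.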

The mark [17] stands for this setting: measured here: PEO1 parental Z-AUC.

Chain of Nuclear receptor subfamily 1 group I member 3 (Homo sapiens) (Q14994 whole entry, looked up): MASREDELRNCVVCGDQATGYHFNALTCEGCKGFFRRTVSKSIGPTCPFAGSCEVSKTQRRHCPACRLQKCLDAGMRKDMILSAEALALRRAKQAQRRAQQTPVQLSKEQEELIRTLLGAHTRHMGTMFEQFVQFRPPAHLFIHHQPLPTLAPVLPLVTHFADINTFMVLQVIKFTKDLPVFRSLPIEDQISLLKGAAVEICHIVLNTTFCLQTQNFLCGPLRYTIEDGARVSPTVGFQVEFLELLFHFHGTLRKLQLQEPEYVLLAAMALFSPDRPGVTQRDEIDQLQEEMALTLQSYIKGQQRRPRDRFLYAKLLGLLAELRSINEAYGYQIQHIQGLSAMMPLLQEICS
Chain of Luciferin 4-monooxygenase (Photinus pyralis) (P08659 whole entry, looked up): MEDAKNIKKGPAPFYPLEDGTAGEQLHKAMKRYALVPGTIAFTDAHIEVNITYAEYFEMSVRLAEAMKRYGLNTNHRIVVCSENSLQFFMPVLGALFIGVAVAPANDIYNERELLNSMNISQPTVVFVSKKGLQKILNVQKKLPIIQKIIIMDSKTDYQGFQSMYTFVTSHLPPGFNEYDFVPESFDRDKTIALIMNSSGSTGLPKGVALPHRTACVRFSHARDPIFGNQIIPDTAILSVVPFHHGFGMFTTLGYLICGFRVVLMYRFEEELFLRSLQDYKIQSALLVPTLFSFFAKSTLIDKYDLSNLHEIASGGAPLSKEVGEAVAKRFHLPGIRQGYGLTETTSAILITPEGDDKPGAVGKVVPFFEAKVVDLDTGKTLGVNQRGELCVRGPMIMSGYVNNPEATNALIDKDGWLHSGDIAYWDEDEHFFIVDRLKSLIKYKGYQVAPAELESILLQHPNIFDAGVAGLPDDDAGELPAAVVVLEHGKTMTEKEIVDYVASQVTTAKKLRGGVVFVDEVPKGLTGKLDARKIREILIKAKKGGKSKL

As to `C[N+](C)(C)CCc1c[nH]c2ccccc12`, the call in [1], in assay [2], in assay [3], in assay [4], in [5] and in assay [6] was inactive. In addition, the compound was called inactive in assay [11], in assay [12], in assay [13] and in [14]. Moreover, the Potency entry in assay [7], in [8], in assay [9], in assay [10] and in assay [15] was “inactive” throughout.

Consider `CC[C@H]1CN2CCc3c([nH]c4cccc(OC)c34)[C@@H]2C[C@@H]1/C(=C\OC)C(=O)OC`, for which the outcome in [1], in assay [2], in assay [3], in assay [4], in [5] and in assay [6] was inactive. The call in [11], in [12], in assay [13] and in assay [14] was inactive. Further, the Potency entry in assay [7], in [8], in assay [9], in assay [10] and in assay [15] was “inactive” in each case.

Regarding `CO[C@H]([C@@H](C)[C@H]1O[C@]1(C)C[C@H](C)/C=C/C=C(\C)[C@H]1O[C@@H](CC(=O)O)CC[C@@H]1C)[C@@H](C)O`, the call in assay [1], in [2], in [3], in [4], in assay [5] and in assay [6] was inactive. Moreover, the call in [11], in assay [12], in assay [13] and in [14] was inactive. In addition, the Potency entry in [7] and in [15] was “inactive” each time. For the same compound, the values for the Potency in assay [8], in assay [9] and in assay [10] were 46.7 nM (active), 20.9 nM (active) and 105 nM (active), respectively.

For `C=CC(C)(C)[C@@]12C[C@H]3C(=O)N/C(=C/c4cnc[nH]4)C(=O)N3[C@@H]1Nc1ccccc12`, the call in [1], in [2], in assay [3], in assay [4], in [5] and in [6] was inactive. In addition, the compound was called inactive in assay [11], in assay [12], in [13] and in [14]. Also, the Potency entry in assay [7], in assay [8], in assay [9], in assay [10] and in assay [15] was “inactive” in each case.

Regarding `COc1cc(C)[nH]c(=O)c1CNC(=O)c1c(C)n([C@H](C)C2CCN(CC(F)(F)F)CC2)c2ccccc12`, the Z-AUC in [16] was 1.18 (inactive); in [16] (setting [17]), 0.708; in assay [16] (measured here: PEO4 Z-AUC) it was 0.343.

For the compound `COc1cc2cc(c1Cl)N(C)C(=O)C[C@H](OC(=O)C(C)C)[C@]1(C)O[C@@H]1[C@H](C)[C@@H]1C[C@@](O)(NC(=O)O1)[C@H](OC)/C=C/C=C(\C)C2`, the Potency in [16] is 549 nM (active). The results for the Z-AUC in [16] (setting [17]) and in assay [16] (measured here: PEO4 Z-AUC) were -2.8 and -2.84, respectively.

`CN1C(=O)[C@@H](NC(=O)[C@H](CCC(F)(F)F)[C@H](CCC(F)(F)F)C(N)=O)N=C(c2ccccc2)c2ccccc21`: the figures for the Z-AUC in assay [16], in assay [16] (setting [17]) and in assay [16] (measured here: PEO4 Z-AUC) were -0.603 (inactive), 0.158 and -0.105, respectively.

For the compound `COC12C(COC(N)=O)C3=C(C(=O)C(C)=C(N)C3=O)N1CC1C2N1C` (configuration not stated), the Z-AUC in assay [16] was -0.24 (inactive); in [16] (setting [17]) it was 0.0826; in assay [16] (measured here: PEO4 Z-AUC), -0.134.

As for `CC(=O)O[C@@]12CO[C@@H]1C[C@H](O)[C@@]1(C)C(=O)[C@H](O)C3=C(C)[C@@H](O)C[C@@](O)([C@@H](OC(=O)c4ccccc4)[C@H]21)C3(C)C`, the Z-AUC is 1.05 (inactive) in [16], 0.322 in [16] (setting [17]) and 0.492 in assay [16] (measured here: PEO4 Z-AUC).

In the case of `Cn1c(/C=C/CO)c(CO)c2c1C(=O)C=C(N1CC1)C2=O`, the Z-AUC in assay [16] is -0.176 (inactive); in assay [16] (setting [17]) it was -0.939; in assay [16] (measured here: PEO4 Z-AUC), -0.899.

On to `CC(C)(O)/C=C\C(=O)[C@](C)(O)[C@H]1[C@H](O)C[C@]2(C)[C@@H]3CC=C4[C@@H](C=C(O)C(=O)C4(C)C)[C@]3(C)C(=O)C[C@@]12C`, for which the results for the Z-AUC in assay [16], in [16] (setting [17]) and in assay [16] (measured here: PEO4 Z-AUC) were -2.52 (inactive), -1.67 and -2.46, respectively.

In the case of `CO[C@H]1CCC(O[C@H]2C[C@H]([C@]3(C)CC[C@]4(C[C@H](O)[C@@H](C)[C@@H]([C@@H](C)/C=C(\C)C(=O)[C@H](C)C[C@H](C)C(=O)O)O4)O3)O[C@]3(O[C@@H]([C@H]4O[C@@](O)(CO)[C@H](C)C[C@@H]4C)C[C@@H]3C)[C@@H]2C)O[C@@H]1C` (some centres not stated), the results for the Z-AUC in assay [16], in [16] (setting [17]) and in assay [16] (measured here: PEO4 Z-AUC) were -1.49 (inactive), -1.68 and -1.99, respectively.

As to `COC(=O)[C@@]12OC[C@]34[C@H]([C@@H](O)[C@@H]1O)[C@@]1(C)CC(=O)C(O)=C(C)[C@@H]1C[C@H]3OC(=O)[C@H](OC(=O)/C=C(\C)C(C)C)[C@@H]24`, the Potency in [16] was 174 nM (active). Further, the results for the Z-AUC in assay [16] (setting [17]) and in [16] (measured here: PEO4 Z-AUC) were -2.46 and -2.64, respectively.

With `COC[C@H]1OC(=O)c2coc3c2[C@@]1(C)C1=C(C3=O)[C@@H]2CC[C@H](O)[C@@]2(C)C[C@H]1OC(C)=O`, the Z-AUC is 0.029 (inactive) in assay [16], -0.102 in assay [16] (setting [17]) and 0.779 in assay [16] (measured here: PEO4 Z-AUC).

For `Cc1[nH]ncc1-c1cc2nc([C@@H]3CC4CCN3CC4)[nH]c(=O)c2s1`, the values for the Z-AUC in assay [16], in assay [16] (setting [17]) and in assay [16] (measured here: PEO4 Z-AUC) were 0.732 (inactive), 0.621 and 0.645, respectively.

`N#CC(O[C@@H]1O[C@H](CO[C@@H]2O[C@H](CO)[C@@H](O)[C@H](O)[C@H]2O)[C@@H](O)[C@H](O)[C@H]1O)c1ccccc1` (some centres not stated): the Z-AUC in [16] was 0.897 (inactive); in [16] (setting [17]), 0.644; in [16] (measured here: PEO4 Z-AUC) it was 0.881.

As to `C[C@@]12OC(=O)[C@]1([C@@H](O)[C@@H]1C=CCCC1)NC(=O)[C@@H]2CCCl`, the Z-AUC in assay [16] is -0.972 (inactive); in assay [16] (setting [17]), -1.61; in assay [16] (measured here: PEO4 Z-AUC) it was -1.64.

Turning to `O=C(O)CNC(=O)C1C(=O)N(C2CCCCC2)C(=O)N(C2CCCCC2)C1=O`, the Z-AUC in assay [16] was 0.43 (inactive); in assay [16] (setting [17]), 0.47; in assay [16] (measured here: PEO4 Z-AUC) it was 0.437.
